Test results published in PubChem BioAssay AID2283220 (EPA ToxCast).
Inconclusive results are not listed. The source made the active and inactive calls. How the source made its calls: active means hit-call score of the fitted dose curve at least 0.9, where 1 is the maximum; inconclusive means response in the unintended direction; inactive means score below 0.9.

Biological target: human Serum/Glucocorticoid Regulated Kinase 1 (SGK1), SGK1 (gene 6446) (UniProt O00141)
Assay: NVS_ENZ_hSGK1: NovaScreen (NVS) Enzymatic Assay for human Serum/Glucocorticoid Regulated Kinase 1 (SGK1)
Protocol: NVS_ENZ_hSGK1 is a biochemical, single-readout assay that uses extracted gene-proteins in a cell-free assay. Measurements were taken 1 hour after chemical dosing in a 96-well plate.NVS_ENZ_hSGK1 is one of one assay component(s) measured or calculated from the NVS_ENZ_hSGK1 assay. It is designed to make measurements of enzyme activity, a form of enzyme reporter, as detected with fluorescence intensity signals by Fluorescence and electrophoretic mobility shift technology.Data from the assay component NVS_ENZ_hSGK1 was analyzed into 1 assay endpoint. This assay endpoint, NVS_ENZ_hSGK1, was analyzed in the positive analysis fitting direction relative to DMSO as the negative control and baseline of activity. Using a type of enzyme reporter, loss-of-signal activity can be used to understand changes in the enzymatic activity as they relate to the gene SGK1. Furthermore, this assay endpoint can be referred to as a primary readout, because this assay has produced […] where this one serves a enzymatic activity function. To generalize the intended target to other relatable targets, this assay endpoint is annotated to the kinase intended target family, where the subfamily is serine/threonine kinase.
Binding assays used specific radioligands (tritiated, iodinated) with non-radioactive competitive displacement ligands in agonist or antagonist protocols (as indicated) and various reference compounds and inhibitors to titrate specific binding to receptors and transporters. Most enzyme assays (CYPs, kinases, phosphatases, proteases, HDACs) used recombinant protein and specific substrates (fluorescence mostly, some colorimetric and radioactive) and inhibitors, followed by a biochemical separation of substrate and product. All assays for the biochemical HTS were initially run in duplicate at a single concentration (10 uM for CYP450 assays and 25 uM for all others). […]

human Serum/Glucocorticoid Regulated Kinase 1 (SGK1), SGK1 (gene 6446), sequence (O00141 whole entry, looked up): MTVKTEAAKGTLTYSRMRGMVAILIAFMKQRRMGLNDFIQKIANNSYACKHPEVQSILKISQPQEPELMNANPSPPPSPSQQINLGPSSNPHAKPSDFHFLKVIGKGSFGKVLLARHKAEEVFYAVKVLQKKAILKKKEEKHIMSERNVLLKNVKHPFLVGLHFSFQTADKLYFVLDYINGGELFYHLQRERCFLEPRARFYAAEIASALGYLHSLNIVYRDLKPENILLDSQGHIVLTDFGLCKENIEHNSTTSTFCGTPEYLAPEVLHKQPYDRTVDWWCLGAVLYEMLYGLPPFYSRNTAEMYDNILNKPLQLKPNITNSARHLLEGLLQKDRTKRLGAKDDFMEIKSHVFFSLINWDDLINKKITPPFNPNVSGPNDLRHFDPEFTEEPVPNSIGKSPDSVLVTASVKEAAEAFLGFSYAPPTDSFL

N#CSCSc1nc2ccccc2s1
outcome: inactive

O=C(Nc1ccc([N+](=O)[O-])cc1Cl)c1cc(Cl)ccc1O
outcome: inactive

S=C([S-])NCCNC(=S)[S-].[Mn+2]
AC50: 10.6 µM (active)
